Experimental data: PubChem BioAssay AID2762 (National Center for Advancing Translational Sciences (NCATS), 2010)
Records with an inconclusive call do not appear. Activity calls are given as the source filed them. The call rests on the fitted dose curve; in most records, active means well fitted inhibition curve with a large enough effect; inconclusive means small, poorly fitted or top-dose-only effect, or effect the other way; inactive means no such curve, though single readings can be large or run the other way.

biological target: Nuclear receptor ROR-gamma (Mus musculus) (UniProt P51450); assay: Concentration response confirmation assay for inhibitors of ROR gamma transcriptional activity; conditions: Drosophila S2 Gal4-RORgamma UAS-luciferase, 20 h; series mostly up to 46.1 µM; activity change, negative = inhibition: at the top concentration
Sequence (P51450 whole entry, looked up, the tested form may be a part): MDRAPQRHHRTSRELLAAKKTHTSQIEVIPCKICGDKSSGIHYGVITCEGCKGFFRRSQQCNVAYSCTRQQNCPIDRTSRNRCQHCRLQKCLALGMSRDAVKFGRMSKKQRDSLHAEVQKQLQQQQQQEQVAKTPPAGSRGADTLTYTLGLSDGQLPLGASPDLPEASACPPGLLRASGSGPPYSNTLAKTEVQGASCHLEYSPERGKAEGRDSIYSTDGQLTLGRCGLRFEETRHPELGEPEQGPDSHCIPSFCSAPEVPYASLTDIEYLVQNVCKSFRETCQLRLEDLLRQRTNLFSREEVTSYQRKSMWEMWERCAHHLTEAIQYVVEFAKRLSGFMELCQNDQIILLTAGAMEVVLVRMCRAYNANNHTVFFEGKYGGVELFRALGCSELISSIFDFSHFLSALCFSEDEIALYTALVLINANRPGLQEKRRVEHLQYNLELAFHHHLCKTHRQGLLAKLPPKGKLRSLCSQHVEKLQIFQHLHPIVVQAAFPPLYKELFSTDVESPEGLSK
Source text: NIH Molecular Libraries Probe Production Network [MLPCN] NIH Chemical Genomics Center [NCGC] MLPCN Grant: R03 DA026211-01 Assay Provider: Dan Littman, New York University Assay Overview: The retinoic acid-related orphan receptor (ROR) gamma is a transcription factor that has a central role in the differentiation of Th17 cells, a subset of T helper cells that secrete the inflammatory cytokines IL-17, IL-17F, and IL-22. Th17 cells have been implicated in graft versus host disease, autoimmune disease and asthma. ROR gamma is induced in naive T helper cells in the presence of TGF-beta combined with IL-6, IL-21, or IL-23, and thereafter directs the expression of the Th17 lineage cytokines. To study the mechanism of action of ROR gamma, an insect cell-based assay was screened. This Drosophila Schneider cell line was stably transfected with two vectors: a gene expressing a fusion of the Gal4 DNA binding domain and ROR gamma transactivation domain under the control of the metallothionine promoter and a Photinus luciferase reporter regulated by the Gal4 binding site enhancer, UAS. […] Small molecule inhibitors of ROR gamma activity are detected by a decrease in luciferase reporter activity.
Assay Protocol Summary: For screening, 600 cells in 4 uL/well were dispensed into white solid 1536-well plates (Grenier) using a solenoid-based dispenser. Following transfer of 23 nL compound or DMSO vehicle by a pin tool, the plates were incubated 1 hr at ambient temperature, and 1 uL/well copper sulfate (700 uM final concentration) was added. The plates were centrifuged 15 s at 1000 RPM and incubated 20 hr at ambient temperature. After addition of 1.5 uL Photinus luciferase detection reagent, the plates were incubated 10 min at ambient temperature and then read by an ViewLux (Perkin Elmer) to detect luminescence. Keywords: NIH Roadmap, MLPCN, MLI, MLSMR, qHTS, NCGC, qHTS, nuclear hormone receptor, retinoic acid-related orphan receptor, ROR gamma

| SMILES | activity change, negative = inhibition | Potency |
| --- | --- | --- |
| CCC(C)[C@H](NC(=O)NCc1ccco1)C(=O)O (stereo not given in full) | -9.58% (inactive) | – |
| c1ccc(Cn2c(-c3ccccc3)c[n+]3c2SCCC3)cc1 | 22.7% (inactive) | – |
| Cc1sc2ncnc(Sc3nnc4sc5ccccc5n34)c2c1C | -0.98% (inactive) | – |
| CC(C)(C)S(=O)(=O)c1cnc2c(-c3ccc(Cl)cc3)cnn2c1N | – | 4.45 µM (active) |
| COc1ccc(-n2ncc(Cl)c(Cl)c2=O)cc1 | – | 8.88 µM (active) |
| Oc1ccccc1-c1cc(-c2ccc3c(c2)OCCO3)n[nH]1 | – | 11.2 µM (active) |
| Cc1cccc(-c2nc3cc(NC(=O)C4CCCO4)ccc3o2)c1 (stereo not given) | – | 0.396 µM (active) |
| Cc1cccc(-c2ocnc2C(=O)Nc2ccccc2NC(=O)c2ccccn2)c1 | – | 2.23 µM (active) |
| CCOC(=O)c1sc(NC(=O)c2sc(C)nc2C)nc1C | 6.4% (inactive) | – |
| Cc1ccc(Oc2nc(-c3ccccn3)nc3ccccc23)cc1 | – | 0.396 µM (active) |
| CC(=O)c1cccc(N(CC(=O)Nc2ccccc2C(=O)N2CCCC2)S(C)(=O)=O)c1 | 0.355% (inactive) | – |
| CC(C)CC(=O)NS(=O)(=O)c1ccc(N)cc1 | 2.46% (inactive) | – |
| Cc1ccc2nc(-c3ccc(NC(=O)COC(=O)c4ccc([N+](=O)[O-])o4)cc3)sc2c1 | – | 0.315 µM (active) |
| CCN(CC(=O)NCCc1ccc(Cl)cc1)Cc1nc2ccccc2c(=O)[nH]1 | – | 12.5 µM (active) |
| O=C(CCCN1C(=O)/C(=C/c2ccccc2Cl)SC1=S)NNC(=O)c1ccc(Cl)cc1Cl | – | 1.58 µM (active) |
| CC(C)(C)S(=O)(=O)c1cnc2c(-c3ccsc3)cnn2c1N | – | 22.3 µM (active) |
| CCOC(=O)[C@@H]1[C@H]2COc3cc(OC)ccc3[C@@H]2N2C(=O)N(c3ccc(C)cc3)C(=O)[C@@]12C | – | 14.1 µM (active) |
| CCOC(=O)Cc1ccc(NC(=O)c2ccc(C(C)(C)C)cc2)cc1 | 50.4% (inactive) | – |
| O=C(NC(=S)Nc1nc(-c2ccccc2)cs1)c1cncc(Br)c1 | – | 3.15 µM (active) |
| CCOC(=O)c1sc(NC(=O)c2cc3c(s2)CCC(C)C3)nc1C (stereo not given) | – | 0.0996 µM (active) |

| SMILES | activity change, negative = inhibition | Potency |
| --- | --- | --- |
| O=S(=O)(c1ccc(NC(=S)N/N=C/c2ccc(Oc3ccccc3)cc2)cc1)N1CCOCC1 | – | 1.12 µM (active) |
| O=C1NC2=C(C(=O)CCC2)C(c2ccccc2)N1 (stereo not given) | 2.63% (inactive) | – |
| O=C1CC(c2ccc(F)cc2)CC(O)=C1C1NCCc2ccccc21 (stereo not given) | 5.11% (inactive) | – |
| CCn1cc(C(=O)O)c(=O)c2cc(F)c(N3CCN(C(=S)NC(=O)c4ccccc4C)CC3)cc21 | -24.2% (inactive) | – |
| O=S(=O)(NCc1ccccn1)C(F)(F)F | – | 7.05 µM (active) |
| CCOc1ncccc1C(=O)OCC(=O)Nc1ccc(-c2nc3ccc(C)cc3s2)cc1 | – | 0.396 µM (active) |
| Cc1cc(-c2ccccc2)nc(N2CCC(C(=O)NCc3ccccc3Cl)CC2)n1 | -6.36% (inactive) | – |
| CCOC(=O)c1oc2cccc(OCC(O)CNC(C)C)c2c1C (stereo not given) | 16.8% (inactive) | – |
| Cc1cc(C)nc(-n2nc(C)cc2NC(=O)c2ccc(F)cc2F)n1 | – | 0.996 µM (active) |
| CN(Cc1nc2ccccc2c(=O)[nH]1)Cc1nc2ccsc2c(=O)[nH]1 | – | 1.41 µM (active) |
| Cc1cc(C)c(S(=O)(=O)NCCn2ccc3ccccc32)c(C)c1 | -4.64% (inactive) | – |
| COc1ccc(C(=O)Nc2ccc(NC(=O)c3cccs3)cn2)cc1 | -1.79% (inactive) | – |
| Cc1ccc2nc(-c3ccc(NC(=O)COC(=O)c4ccc(=O)[nH]c4)cc3)sc2c1 | – | 1.41 µM (active) |
| COC(=O)c1ccc(Oc2cc(C)nc(-n3nc(C)cc3C)n2)cc1 | – | 1.58 µM (active) |
| CCOc1ccc(C(=O)Nc2nc3ccccc3[nH]2)cc1OCC | – | 11.2 µM (active) |
| CC(C)(C)S(=O)(=O)c1cnc2c(-c3ccc(F)cc3)cnn2c1N | – | 11.2 µM (active) |
| S=c1[nH]c(-c2ccc(Br)cc2)cn1CCc1ccccc1 | – | 9.96 µM (active) |
| COc1cc(C2c3cc4c(cc3C(OC3OC5COC(c6cccs6)OC5C(O)C3O)C3COC(=O)C23)OCO4)cc(OC)c1O (stereo not given) | – | 4.99 µM (active) |
| Cc1ccc(C)c(/C=N/n2cc(-c3ccccc3)[nH]c2=S)c1 | – | 0.791 µM (active) |
| COc1ccc(OCC(=O)NNc2nc3ccccc3s2)cc1 | – | 14.1 µM (active) |
